Assay results as given in PubChem BioAssay (EPA / NIEHS).
Several values for one entry are separate records, joined by “and”; a condition that tells them apart may be missing. Equal values may be shown once. Inconclusive results are not listed. Activity calls are given as the source filed them. Rule for the calls: active = hit-call score of the fitted dose curve at least 0.9, where 1 is the maximum; inconclusive = response in the unintended direction; inactive = score below 0.9.

The compounds below were run against human Beta-secretase (BACE), BACE1 (gene 23621) (UniProt P56817) (assay: NVS_ENZ_hBACE: NovaScreen (NVS) Enzymatic Assay for human Beta-secretase (BACE) (AID 2283140);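 note: hits are inhibitors that reduce fluorescent substrate signal versus DMSO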).
human Beta-secretase (BACE), BACE1 (gene 23621), sequence (P56817 whole entry, looked up): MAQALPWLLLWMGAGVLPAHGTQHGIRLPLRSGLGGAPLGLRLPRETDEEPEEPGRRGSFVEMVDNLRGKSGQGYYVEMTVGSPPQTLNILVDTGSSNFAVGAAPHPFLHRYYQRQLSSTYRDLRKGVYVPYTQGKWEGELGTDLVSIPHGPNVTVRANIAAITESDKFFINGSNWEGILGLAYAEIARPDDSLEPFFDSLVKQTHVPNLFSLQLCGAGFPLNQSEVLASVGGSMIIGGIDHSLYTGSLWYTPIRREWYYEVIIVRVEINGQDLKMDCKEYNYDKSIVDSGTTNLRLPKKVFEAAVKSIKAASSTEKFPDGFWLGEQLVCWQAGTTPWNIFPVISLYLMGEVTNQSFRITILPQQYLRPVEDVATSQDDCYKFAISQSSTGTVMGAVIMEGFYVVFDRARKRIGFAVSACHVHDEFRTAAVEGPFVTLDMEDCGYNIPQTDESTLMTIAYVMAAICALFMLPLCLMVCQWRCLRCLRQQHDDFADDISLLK
In short: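 Enzyme activity of SF9-produced BACE1 is measured cell-free by fluorescence, 1 hour post dosing, normalised to DMSO. Screening used 25 uM in duplicate, with concentration-response follow-up for actives.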
For `Cc1ccc(-c2c(Cl)nc(C#N)n2S(=O)(=O)N(C)C)cc1`, the outcome was “inactive”. With `CCCCOC(=O)c1ccccc1C(=O)OCCCC` the outcome was “inactive”. With `Cc1c(F)c(F)c(COC(=O)C2C(/C=C(\Cl)C(F)(F)F)C2(C)C)c(F)c1F` (stereo unspecified) the outcome was “inactive”. With `C#CCOS(=O)OC1CCCCC1Oc1ccc(C(C)(C)C)cc1` (stereo unspecified) the AC50 was 14.8 µM (active). With `COc1ccc(C(c2ccc(OC)cc2)C(Cl)(Cl)Cl)cc1` the AC50 was 33.9 µM (active). With `CC(C)Oc1cc(-n2nc(C(C)(C)C)oc2=O)c(Cl)cc1Cl` the outcome was “inactive”. In the case of `CCOP(=S)(OCC)SCn1c(=O)oc2cc(Cl)ccc21`, the AC50 is reported as 14.4 µM (active). In the case of `CNC(=S)S`, the outcome is reported as “inactive”. For `COC(=O)N(OC)c1ccccc1COc1ccn(-c2ccc(Cl)cc2)n1`, the AC50 was 11.6 µM (active). With `C=CCC1=C(C)C(OC(=O)C2C(C=C(C)C)C2(C)C)CC1=O` (stereo unspecified) the outcome was “inactive”. With `O=C(Nc1ccccc1)Nc1ccnc(Cl)c1` the AC50 was 5.29 µM (active). With `COC(=O)C(C)Oc1ccc(Oc2ccc(Cl)cc2Cl)cc1` (stereo unspecified) the AC50 was 5.69 µM (active) and 16.3 µM (active) and 5.37 µM (active).

These compounds were tested against human AKT serine/threonine Kinase 2 (AKT2), AKT2 (gene 208) (UniProt P31751) (assay: NVS_ENZ_hAKT2: NovaScreen (NVS) Enzymatic Assay for human AKT serine/threonine Kinase 2 (AKT2) (AID 2283141)).
human AKT serine/threonine Kinase 2 (AKT2), AKT2 (gene 208), sequence (P31751 whole entry, looked up): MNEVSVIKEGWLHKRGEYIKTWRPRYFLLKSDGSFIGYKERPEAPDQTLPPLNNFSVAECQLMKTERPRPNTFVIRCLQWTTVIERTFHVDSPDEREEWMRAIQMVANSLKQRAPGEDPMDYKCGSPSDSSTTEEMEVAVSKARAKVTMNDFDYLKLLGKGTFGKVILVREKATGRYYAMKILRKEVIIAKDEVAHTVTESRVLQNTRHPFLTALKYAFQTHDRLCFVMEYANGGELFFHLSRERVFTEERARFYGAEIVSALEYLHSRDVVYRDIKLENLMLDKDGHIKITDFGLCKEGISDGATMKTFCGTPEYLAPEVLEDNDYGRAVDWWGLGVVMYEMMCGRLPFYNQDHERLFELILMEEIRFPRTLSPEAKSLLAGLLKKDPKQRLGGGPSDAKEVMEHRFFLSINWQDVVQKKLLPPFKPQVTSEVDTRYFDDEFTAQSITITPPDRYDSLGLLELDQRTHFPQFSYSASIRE
In short: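 Cell-free fluorescence/electrophoretic mobility shift readout of recombinant human AKT2 activity, 1 h after chemical dosing. Duplicate primary screen at 25 uM, then singleton concentration-response up to 50 uM; loss of signal versus DMSO baseline.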
`CNC(=S)S` was tested, and the outcome was “inactive”. In the case of `COc1nc(C)nc(NC(=O)NS(=O)(=O)c2ccccc2CCC(F)(F)F)n1`, the outcome is reported as “inactive”. In the case of `CS/C(C)=N/OC(=O)N(C)SN(C)C(=O)O/N=C(\C)SC`, the outcome is reported as “inactive”.

Each compound was assayed against human Aurora Kinase A - serine/threonine-protein Kinase 6 (AurA), AURKA (gene 6790) (UniProt O14965) (assay: NVS_ENZ_hAurA: NovaScreen (NVS) Enzymatic Assay for human Aurora Kinase A - serine/threonine-protein Kinase 6 (AurA) (AID 2283142)).
human Aurora Kinase A - serine/threonine-protein Kinase 6 (AurA), AURKA (gene 6790), sequence (O14965 whole entry, looked up): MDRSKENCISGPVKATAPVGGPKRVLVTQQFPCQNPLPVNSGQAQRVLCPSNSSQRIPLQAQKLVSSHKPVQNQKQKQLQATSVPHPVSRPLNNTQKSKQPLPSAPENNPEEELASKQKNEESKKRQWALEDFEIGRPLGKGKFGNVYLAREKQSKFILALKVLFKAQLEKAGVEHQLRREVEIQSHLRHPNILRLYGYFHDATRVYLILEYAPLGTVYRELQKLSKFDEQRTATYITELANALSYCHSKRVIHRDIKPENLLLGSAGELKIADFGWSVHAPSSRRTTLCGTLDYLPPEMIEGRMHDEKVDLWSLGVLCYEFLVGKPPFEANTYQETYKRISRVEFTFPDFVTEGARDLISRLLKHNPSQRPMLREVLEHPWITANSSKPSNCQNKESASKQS
In short: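 Recombinant human AurA activity read by fluorescence after mobility-shift separation of product from substrate; 1 hour incubation. Chemicals first run in duplicate at 25 uM, then concentration series to 50 uM if over threshold; fitted relative to DMSO.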
For `Cc1ccc(-c2c(Cl)nc(C#N)n2S(=O)(=O)N(C)C)cc1`, the AC50 was 23.5 µM (active). In the case of `N#Cc1cc(Br)c(O)c(Br)c1`, the outcome is reported as “inactive”. `Oc1ccccc1-c1ccccc1` was tested, and the outcome was “inactive”. In the case of `Fc1ccc(Oc2ccnc3cc(Cl)cc(Cl)c23)cc1`, the outcome is reported as “inactive”. With `CCCCNC(=O)n1c(NC(=O)OC)nc2ccccc21` the outcome was “inactive”. `CNC(=S)S` was tested, and the outcome was “inactive”. `CCCN(CCC)c1c([N+](=O)[O-])cc(S(N)(=O)=O)cc1[N+](=O)[O-]` was tested, and the outcome was “inactive”.

Each compound was assayed against human Caspase 4 (CASP4), CASP4 (gene 837) (UniProt P49662) (assay: NVS_ENZ_hCASP4: NovaScreen (NVS) Enzymatic Assay for human Caspase 4 (CASP4) (AID 2283143)).
human Caspase 4 (CASP4), CASP4 (gene 837), sequence (P49662 whole entry, looked up): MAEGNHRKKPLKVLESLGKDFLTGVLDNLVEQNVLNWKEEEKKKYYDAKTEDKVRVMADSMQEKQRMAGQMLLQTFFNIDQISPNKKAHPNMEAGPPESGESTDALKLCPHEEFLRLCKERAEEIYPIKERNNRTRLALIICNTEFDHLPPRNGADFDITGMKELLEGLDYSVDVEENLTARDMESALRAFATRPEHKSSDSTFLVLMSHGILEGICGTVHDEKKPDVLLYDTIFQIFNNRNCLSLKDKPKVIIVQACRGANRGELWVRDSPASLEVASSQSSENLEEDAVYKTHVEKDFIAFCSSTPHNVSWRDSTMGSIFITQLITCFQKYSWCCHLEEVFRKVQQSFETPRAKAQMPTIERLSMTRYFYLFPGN
In short: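 Compounds were first tested in duplicate at 25 uM, and hits were titrated singly to a 50 uM maximum. Recombinant protease from E. coli was read by fluorescence 2 h post-dose, and activity loss was fitted against the DMSO baseline.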
For `CC(C)C1(C)N=C(c2nc3ccccc3cc2C(=O)O)NC1=O` (stereo unspecified), the outcome was “inactive”. For `CC(C)Oc1cc(-n2nc(C(C)(C)C)oc2=O)c(Cl)cc1Cl`, the outcome was “inactive”. In the case of `CNC(=S)S`, the outcome is reported as “inactive”. For `CO/C=C(/C(=O)OC)c1ccccc1Oc1cc(Oc2ccccc2C#N)ncn1`, the outcome was “inactive”.
